# Bioassay records from PubChem.
# Hits are enriched below; roughly 1.8% of the tested compounds scored in any of these assays.
# LYPLA2 inh: LYPLA2 inhibitors, primary screen, counter-screen for PME1 inhibitor project, biochemical, fluorescence polarization, FP-Rh probe ABPP; Acyl-protein thioesterase 2 (Homo sapiens), O95372; recombinant LYPLA2; inhibition, % at 5.9 µM; 320,000 tested, 0.38% active;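 active = inhibition above the screen-wide mean plus 3 SD, limit set per campaign, cut at about 26% in these data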
# PME-1 primary: PME-1 inhibitors via competitive probe labeling, primary screen, biochemical, fluorescence polarization, FP-Rh probe, HTS; Protein phosphatase methylesterase 1 (Homo sapiens), Q9Y570; recombinant PME-1; inhibition, % at 5.9 µM; 320,000 tested, 0.53% active;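 active = inhibition above the campaign mean of all compounds plus 3 SD, cut at about 26% in these data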;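 also: competitive labeling of PME-1 active site by serine hydrolase directed probe; inhibitors block probe labeling so polarization falls and inhibition rises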
# LYPLA1 inh: LYPLA1 inhibitors, primary screen, counter-screen for PME1 inhibitor project, biochemical, fluorescence polarization, FP-Rh probe ABPP. Acyl-protein thioesterase 1 (Homo sapiens), O75608. recombinant LYPLA1. inhibition, % at 5.9 µM. 320,000 tested, 0.16% active. AID 2174, 2009;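 active = inhibition above the mean of all tested compounds plus 3 SD, set per campaign, cut at about 14% in these data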;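 also: inhibitors block serine hydrolase probe labeling of LYPLA1 so polarization falls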
# PAD4 inh: human PAD4 inhibitors, primary screen, biochemical, fluorescence polarization, 1536-well format | 330,000 tested, 0.41% active | AID 485272, 2010 | Protein-arginine deiminase type-4 (Homo sapiens), Q9UM07 | inhibition, % at 6.36 µM | recombinant PAD4, RCA probe fluorescence polarization;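 active = percent inhibition above a cutoff equal to the mean of all tested compounds plus 3 SD, cut at about 15% in these data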
# Target sequence (Q9UM07 whole entry, looked up): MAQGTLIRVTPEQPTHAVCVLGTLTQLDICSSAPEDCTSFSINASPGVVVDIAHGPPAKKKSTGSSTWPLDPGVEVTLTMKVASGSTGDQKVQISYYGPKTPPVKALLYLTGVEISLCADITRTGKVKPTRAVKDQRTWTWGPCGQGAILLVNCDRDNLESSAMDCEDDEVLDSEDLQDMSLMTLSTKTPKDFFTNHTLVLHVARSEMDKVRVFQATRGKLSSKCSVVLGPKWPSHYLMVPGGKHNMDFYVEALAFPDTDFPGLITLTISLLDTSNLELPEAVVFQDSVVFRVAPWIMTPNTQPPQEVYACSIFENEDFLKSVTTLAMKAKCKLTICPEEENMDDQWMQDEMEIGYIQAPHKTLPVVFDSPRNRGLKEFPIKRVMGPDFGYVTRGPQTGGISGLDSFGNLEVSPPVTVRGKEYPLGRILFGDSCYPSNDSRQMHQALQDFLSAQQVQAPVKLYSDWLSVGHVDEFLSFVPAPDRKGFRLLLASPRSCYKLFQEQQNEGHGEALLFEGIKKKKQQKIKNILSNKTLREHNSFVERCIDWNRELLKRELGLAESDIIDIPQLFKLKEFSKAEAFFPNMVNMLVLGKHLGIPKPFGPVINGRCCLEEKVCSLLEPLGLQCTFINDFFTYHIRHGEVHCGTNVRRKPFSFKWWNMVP
# Fam108B counter: mouse Fam108B serine hydrolase inhibitors, primary screen, counter-screen for RBBP9 inhibitor project, biochemical, fluorescence polarization | recombinant Fam108B, FP-Rh probe fluorescence polarization | inhibition, % at 9.51 µM | 300,000 tested, 0.33% active;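 active = inhibition above the screen mean inhibition plus 3 SD, computed separately per campaign, cut at about 18% in these data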;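 also: inhibitors lower polarization as less probe binds the enzyme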
# GSTO1 inh: inhibitors of recombinant GSTO1, primary screen, counter-screen for RBBP9 inhibitor project, biochemical, fluorescence polarization. Glutathione S-transferase omega-1 (Homo sapiens), P78417. activity-based probe fluorescence polarization. inhibition, % at 5.96 µM. 300,000 tested, 1.1% active;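 active = inhibition above the campaign mean inhibition plus 3 SD, cut at about 35% in these data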
# LYPLA1 conf: LYPLA1 inhibitors, retest, confirmation, counter-screen for PME1 inhibitor project, biochemical, fluorescence polarization, FP-Rh probe ABPP. 480 tested, 69% active. inhibition, % at 5.9 µM. recombinant LYPLA1. AID 2233, 2010. shares compounds with LYPLA1 inh;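 active = mean inhibition across replicates above the hit cutoff set in the primary screen, cut at about 15% in these data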;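 also: loss of FP-Rh probe labeling of LYPLA1 seen as lower polarization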
# A number is an active result; 0 = inactive; - = no result shown.
SMILES,LYPLA2 inh,PME-1 primary,LYPLA1 inh,PAD4 inh,Fam108B counter,GSTO1 inh,LYPLA1 conf
N#C/C(=C\c1cccnc1)C(=O)Nc1ccccc1,0,0,0,0,0,0,-
COc1ccc(-n2c(C)c([N+](=O)[O-])c3ccc(O)c(CN4CCCCC4)c32)cc1,0,0,54,0,0,0,65
CC1Cc2cc(S(=O)(=O)N3CCCCC3)ccc2N1C(=O)C1CCC1 (stereo unspecified),0,0,19,0,0,0,24
Cc1csc2c(N(C)CCO)ncnc12,0,0,0,0,0,0,-
O=C(COC(=O)C1CCC1)Nc1cccc(S(=O)(=O)N2CCOCC2)c1,0,0,0,0,0,0,-
COCCNC(=O)CSc1nnc(CCCN2C(=O)c3cccc4cccc(c34)C2=O)n1-c1ccccc1,0,0,0,0,0,0,-
COc1ccc([C@H]2CC(=O)C=C(c3ccc(C)c([N+](=O)[O-])c3)C2)cc1,0,0,18,0,-,-,17
CCOC(=O)c1nn(-c2ccccc2)c(-c2ccccc2)c1C(=O)c1ccccc1,0,0,18,0,0,0,0
Cc1ccc(/C=C2/SC(=S)N(c3ccc(S(=O)(=O)Nc4nccs4)cc3)C2=O)cc1,0,0,0,0,0,0,-
O=C(Cc1ccccc1)N1CCC(c2nc(-c3ccc(F)cc3)no2)CC1,0,0,17,0,0,0,0
Cc1ccc(-n2c(C(C)C)nc3oc4ccccc4c(=O)c3c2=O)cc1,0,0,0,0,0,0,-
COC(=O)c1sc2cc(C(F)(F)F)cnc2c1-c1ccccc1,0,0,17,0,0,0,21
CC1CCN(S(=O)(=O)c2ccc3c(c2)CC(C)N3C(=O)C2CCC2)CC1 (stereo unspecified),0,0,25,0,0,0,34
O=C1c2ccccc2-c2onc3c(N4CCN(CCO)CC4)cc(N4CCN(C(=O)c5ccco5)CC4)c1c23,0,0,17,0,0,37,0
CCCN(CC(=O)Nc1ccccc1C)C(=O)c1ccc(C2SCCS2)cc1,0,0,0,0,0,0,-
N#Cc1c(NC(=O)CSc2nc(N)cc(=O)[nH]2)sc2c1CCCC2,0,0,46,0,0,0,47
CCOC(=O)Cn1c(N2CCOCC2)nc2c1c(=O)[nH]c(=O)n2C,0,0,0,0,0,0,-
O=C(CC1C(=O)NCCN1C/C=C/c1ccccc1)NCCCC1CCCC1 (stereo unspecified),0,0,0,0,0,0,-
Cc1nc([N+](=O)[O-])c(N2CCN(Cc3ccccc3)CC2)n1Cc1ccccc1,0,0,32.9,0,0,0,33.3
Cc1cccc(NC(=O)C(C)n2cc([N+](=O)[O-])cn2)n1 (stereo unspecified),0,0,0,0,0,0,-
COC(=O)c1cccc(NC(=O)c2ccc3c(c2)C(=O)N(Cc2cccnc2)C3=O)c1,0,0,20,0,0,0,19
COc1ccc(CC(=O)Nc2ccc(S(=O)(=O)N3CCC(C)CC3)cc2)c(OC)c1,0,0,17,0,-,-,0
CC1CCc2c(sc(NC(=O)CN3CCN(C(=O)c4ccco4)CC3)c2C#N)C1 (stereo unspecified),0,0,42.0,0,0,0,41.8
CC1Cc2cc(S(=O)(=O)N3CCC(C(=O)N(C)Cc4ccco4)CC3)ccc2N1C(=O)C1CCC1 (stereo unspecified),0,0,19,0,0,0,29
NC(=O)C1CCN(c2c([N+](=O)[O-])cc(C(F)(F)F)cc2[N+](=O)[O-])CC1,0,0,0,0,0,0,-
SMILES,LYPLA2 inh,PME-1 primary,LYPLA1 inh,PAD4 inh,Fam108B counter,GSTO1 inh,LYPLA1 conf
C=CCOc1ccc(Br)cc1CNC(C)(C)C,0,0,18,0,0,0,0
CCC(NC(=O)c1ccccc1NC(=O)c1ccco1)C(=O)NNC(=O)c1ccncc1 (stereo unspecified),0,0,0,0,0,0,-
COc1ccccc1-c1csc(-n2ncc(C#N)c2N)n1,0,0,22,0,0,0,40
COc1ccccc1CN(C)C(=O)COC(=O)c1c(C)noc1C,-,-,-,0,-,-,-
COc1ccccc1-c1nnc(SCC(=O)NNC(=O)c2ccccc2F)n1C,0,0,24,0,-,-,0
CCOc1cc(CN2CCSCC2)ccc1O,0,0,0,0,0,0,-
COc1cccc(CN(C)CC(=O)NC(=O)NCc2ccco2)c1,0,0,0,0,0,0,-
COc1ccc(S(=O)(=O)Nc2ccc(Cc3ccncc3)cc2)cc1OC,0,0,20,0,0,0,28
Cc1ccc(-c2cc(C(=O)OCC(=O)N(C)c3c(N)n(Cc4ccccc4)c(=O)[nH]c3=O)c3ccccc3n2)o1,0,0,0,0,0,0,-
O=C(C1CC(=O)N(c2ccccc2)C1)N1CCN(C2=NS(=O)(=O)c3ccccc32)CC1 (stereo unspecified),0,0,0,0,0,0,-
N#CC(C#N)=C1NC2(CCCCC2)Cc2ccccc21,0,0,0,0,0,0,-
CC(Sc1nc(N)cc(=O)[nH]1)C(=O)Nc1sc2c(c1C#N)CCCC2 (stereo unspecified),0,0,30,0,0,0,39
CCOc1ccc(N2CC(C(=O)NNC(=O)c3ccc(F)cc3)CC2=O)cc1 (stereo unspecified),0,0,0,0,-,-,-
c1ccc(CSc2nnc(-c3ccco3)n2Cc2ccco2)cc1,0,0,0,0,0,0,-
CCCNC(=O)c1ccc(COc2ccc(CCC)cc2OC)o1,0,0,0,0,0,0,-
Cc1[nH][nH]c(=O)c1N=Nc1ccc(Br)c(Cl)c1,0,0,24,0,0,0,18
CC1(OC(=O)c2cnc3ccccc3n2)C(=O)C=C2C=C(C3CC3)OC=C2C1=O (stereo unspecified),76,66,58,38,48,43,27
